Results: PubChem BioAssay AID1159580 (chemical genetic matrix, 2015)
Values joined by “and” are separate entries in the source; they are usually repeats but may differ in a detail not shown here. Identical values can stand only once. Among all 5,500 compounds or so, about 2,000 (36%) were called active. Not shown: some 18% with an inconclusive outcome. Rule as the data show it: active = normalized growth mostly below about 0.91 (no sharp cut-off); inconclusive = no clear call, values can overlap the other calls; inactive = mostly above about 0.92. Some of the results follow.

Assay: chemical genetic growth profiling, strain panel (AID 1159580);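 also: tested at 20 µM; growth read once vehicle control cultures reached saturation at 30 °C; 1 = growth at the plate median or of vehicle wells; lower values mean less growth of the strain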
Conditions: S. cerevisiae deletion strains, growth OD

Measured: normalized growth

CC(C)CC1C(=O)N2CCC[C@H]2C2(O)O[C@](NC(=O)C3C=C4c5cccc6[nH]c(Br)c(c56)C[C@H]4N(C)C3)(C(C)C)C(=O)N12 (stereo partly specified)
inactive: locus YAL013W, strain DEP1, hits give low values 0.989 | locus YAL021C, strain ccr4, hits give low values 0.976 | locus YAL026C, strain drs2, hits give low values 0.991 | locus YAL030W, strain snc1, hits give low values 0.998 | locus YBL061C, strain skt5, hits give low values 0.987 | locus YBR009C, strain hhf1, hits give low values 0.996 | locus YBR021W, strain FUR4, hits give low values 0.996 | locus YBR023C, strain chs3, hits give low values 0.992 | locus YBR171W, strain sec66, hits give low values 0.981 | locus YBR229C, strain ROT2, hits give low values 0.993 | locus YBR231C, strain swc5, hits give low values 0.968 | locus YBR279W, strain paf1, hits give low values 0.988 | locus YCL011C, strain gbp2, hits give low values 0.976 | locus YCL016C, strain dcc1, hits give low values 0.995 | locus YCL029C, strain bik1, hits give low values 0.961 | locus YCL069W, strain vba3, hits give low values 0.997 | locus YCR088W, strain abp1, hits give low values 0.99 | locus YDL005C, strain med2, hits give low values 0.987 | locus YDL035C, strain GPR1, hits give low values 0.993 | locus YDL040C, strain nat1, hits give low values 0.984 | locus YDL074C, strain BRE1, hits give low values 0.974 | locus YDL101C, strain DUN1, hits give low values 0.988 | locus YDL134C, strain PPH21, hits give low values 0.992 | locus YDL185W, strain tfp1, hits give low values 0.947 | locus YDL192W, strain arf1, hits give low values 0.965 | locus YDR001C, strain nth1, hits give low values 0.972 | locus YDR069C, strain doa4, hits give low values 0.983 | locus YDR101C, strain arx1, hits give low values 0.984 | locus YDR137W, strain rgp1, hits give low values 0.885 | locus YDR150W, strain NUM1, hits give low values 0.976 | locus YDR159W, strain sac3, hits give low values 0.989 | locus YDR162C, strain NBP2, hits give low values 0.989 | locus YDR195W, strain ref2 0.962 | locus YDR297W, strain sur2, hits give low values 0.976 | locus YDR318W, strain mcm21, hits give low values 0.977 | locus YDR334W, strain swr1, hits give low values 0.973 | locus YDR335W, strain msn5, hits give low values 0.995 | locus YDR388W, hits give low values 0.989 | locus YDR392W, strain spt3, hits give low values 0.959 | locus YDR502C, strain sam2, hits give low values 0.972 | locus YEL003W, strain gim4, hits give low values 0.981 | locus YEL037C, strain rad23, hits give low values 0.989 | locus YEL061C, strain CIN8 (second series), hits give low values 0.995 | locus YEL061C, strain CIN8, hits give low values 0.982 | locus YER015W, strain faa2, hits give low values 0.972 | locus YER016W, strain bim1, hits give low values 0.982 | locus YER110C, hits give low values 0.964 | locus YER111C, strain swi4, hits give low values 0.993 | locus YER155C, strain BEM2 (second series), hits give low values 0.973 | locus YER155C, strain BEM2, hits give low values 0.985 | locus YER167W, strain BCK2, hits give low values 0.961 | locus YFR010W, strain ubp6, hits give low values 1.01 | locus YGL078C, strain dbp3, hits give low values 0.965 | locus YGL086W, strain mad1, hits give low values 0.97 | locus YGL167C, strain pmr1, hits give low values 0.974 | locus YGL173C, strain kem1, hits give low values 1 | locus YGL227W, strain vid30, hits give low values 0.994 | locus YGL240W, strain doc1, hits give low values 0.943 | locus YGL248W, strain PDE1, hits give low values 0.987 | locus YGL253W, strain hxk2, hits give low values 0.993 | locus YGR078C, strain PAC10, hits give low values 0.989 | locus YGR135W, strain pre9, hits give low values 0.982 | locus YGR229C, strain SMI1, hits give low values 1.01 | locus YGR252W, strain gcn5, hits give low values 1.14 | locus YHR013C, strain ard1, hits give low values 0.945 | locus YHR027C, strain rpn1, hits give low values 0.962 | locus YHR030C, strain SLT2, hits give low values 0.981 and 0.978 | locus YHR079C, strain IRE1 (second series), hits give low values 0.982 | locus YHR079C, strain IRE1, hits give low values 0.986 | locus YHR094C, strain hxt1, hits give low values 0.966 | locus YHR129C, strain ARP1, hits give low values 0.985 | locus YHR142W, strain chs7, hits give low values 1.01 | locus YHR200W, strain rpn10, hits give low values 0.976 | locus YIL066C, strain RNR3, hits give low values 0.981 | locus YIL073C, strain SPO22, hits give low values 0.925 | locus YIL125W, strain kgd1, hits give low values 0.965 | locus YIR030C, strain dcg1, hits give low values 0.987 | locus YJL092W, strain hpr5, hits give low values 0.968 | locus YJL095W, strain BCK1 (second series), hits give low values 0.999 | locus YJL095W, strain BCK1, hits give low values 0.971 and 0.976 | locus YJL115W, strain asf1, hits give low values 0.958 | locus YJL129C, strain trk1, hits give low values 0.957 | locus YJL134W, strain LCB3, hits give low values 0.983 | locus YJL154C, strain vps35, hits give low values 0.979 | locus YJL164C, strain tpk1, hits give low values 0.997 | locus YJL166W, strain qcr8, hits give low values 0.996 | locus YJL168C, strain set2, hits give low values 0.977 | locus YJL187C, strain SWE1 (second series), hits give low values 0.979 | locus YJR043C, strain POL32, hits give low values 0.995 | locus YJR066W, strain TOR1, hits give low values 0.993 | locus YJR075W, strain HOC1, hits give low values 0.992
